From PubChem
Pf growth 96h: Primary qHTS for delayed death inhibitors of the malarial parasite plastid, 96 hour incubation; P. falciparum luciferase reporter growth, 96 h; Potency, µM (series often up to 28.7 µM), inactives show at the top dose activity change, negative = inhibition, hits mostly inhibitors; 320,000 compounds, 6.9% hits; AID 504834, 2011; also: potency is read from the fitted curve at half-maximal effect; % is scaled to controls: 0 for no effect and ±100 for the full control effect
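Erythrocytes infected with luciferase-expressing P. falciparum were dispensed at 2% hematocrit and 0.05% parasitemia (final), then incubated with compounds 96 hours at 37 C in 5% CO2. Luminescence after detection reagent addition reported growth.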
Cycloheximide cs: Cycloheximide Counterscreen for Small Molecule Inhibitors of Shiga Toxin; 300,000 compounds, 12% hits; cell reporter, cycloheximide protein synthesis inhibition counterscreen; max response, %; in the data active = max response mostly above about 13%, no sharp cut-off; inactive = mostly below about 14%; also: read at 38.3 µM for the half of the compounds with a filed dose; 0% is about no effect
HCV inhibitor: qHTS Assay for Inhibitors of Hepatitis C Virus (HCV). Potency, µM (highest dose often 41.8 µM), without a hit: at the top dose activity change, negative = inhibition, most hits filed as inhibitors. Huh7.5.1 HCVcc-Cre infection, luciferase reporter, 44 h. AID 651820, 2012. 340,000 compounds, 3.4% hits; also: potency is read from the fitted curve at half-maximal effect; % is scaled to controls: 0 for no effect and ±100 for the full control effect
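After 44 h co-culture of compound, cells and HCVcc-Cre (~0.5 moi), substrate is added for 15 min at room temperature and luciferase measured over 15 sec. Cells were seeded at 1,000/well and pre-cultured 4 h.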
Pf growth 48h: Primary qHTS for delayed death inhibitors of the malarial parasite plastid, 48 hour incubation; P. falciparum luciferase growth in erythrocytes, 48 h; Potency, µM (titrated, usually from 28.7 µM), without a hit: at the top dose activity change, negative = inhibition, actives largely listed as inhibitors; 310,000 compounds, 5.9% hits; AID 504832, 2011; also: potency is read from the fitted curve at half-maximal effect; % is scaled to controls: 0 for no effect and ±100 for the full control effect
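Growth was read as firefly luciferase luminescence after a 48 h, 37 C, 5% CO2 exposure of compounds to reporter-bearing P. falciparum cultures (0.1% parasitemia, 2% hematocrit final) in Albumax-supplemented RPMI 1640.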
Shiga inhibitor: A qHTS for Small Molecule Inhibitors of Shiga Toxin. 290,000 compounds, 9.2% hits. AID 2315, 2010. inhibition, % at 38.7 µM. Vero cells, Shiga toxin protein synthesis inhibition reporter; in the data active = inhibition mostly above about 28%, no sharp cut-off; inactive = mostly below about 43%; also: 0% is about no effect
AMA1-RON2 inh: qHTS for Inhibitors of AMA1-RON; Towards Development of Antimalarial Drug Lead: Primary Screen. AlphaScreen AMA1-biotinylated RON2 peptide binding. Potency, µM (doses to about 58.2 µM), for the others: top-dose activity change, negative = inhibition, most hits filed as inhibitors. 360,000 compounds, 0.2% hits. AID 720542, 2013;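 also: potency is read from the fitted curve at half-maximal effect; 0% = vehicle wells and -100% = peptide control; nearly all actives have a fitted effect of over 45% in size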
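AMA1 (3D7) with his tag at 25 nM final met compounds first, then biotinylated RON2 peptide at 25 nM; detection used donor plus acceptor beads, 10 µg/mL apiece, read by AlphaScreen after 30 min at room temperature.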
Numbers without * were called inactive; [ ] = another dose, or the depositor's remark. A selection: hits, their analogues and other compounds. The true share with any hit is near 21%. Unless noted, calls follow the shape of the dose curve; as a rule, active = well fitted curve in the direction sought with a large enough effect; inconclusive = small, poorly fitted or top-dose-only effect, or another doubt; inactive = no such curve, though single readings can be large; an effect the other way counts as inactive or inconclusive.

Screening CC(C)(C)OC(=O)N[C@@H](Cc1ccccc1)C(=O)N1CCC(C(=O)N[C@@H](Cc2c[nH]c3ccccc23)C(=O)O)CC1 returned Pf growth 96h inconclusive, Cycloheximide cs -1.2, HCV inhibitor 10.9%, Pf growth 48h -18.0%, Shiga inhibitor -12.1 and AMA1-RON2 inh -4.2%.
COc1ccc(-n2nc(C(=O)NCC(=O)N3CCN(c4ccccc4)CC3)c3ccccc3c2=O)c(OC)c1 was read as Pf growth 96h -16.3%, Cycloheximide cs 16.3, HCV inhibitor 2.5%, Pf growth 48h -29.0%, Shiga inhibitor 36.8 and AMA1-RON2 inh -3.3%.
`COc1ccccc1C1CC(c2ccccc2)=NN1C(=O)c1ccccc1` (centres undefined) gave Pf growth 96h 1.1%, Cycloheximide cs -7.6, HCV inhibitor -19.8%, Pf growth 48h 0.37µM*, Shiga inhibitor -5.0 and AMA1-RON2 inh 0.0%.
`CCOC(=O)c1c(NC(=O)CSc2nnnn2C)sc(C(=O)N(C)C)c1C` gave Pf growth 96h 13.4%, Cycloheximide cs 5.0, HCV inhibitor 6.5%, Pf growth 48h -15.1%, Shiga inhibitor 28.2 and AMA1-RON2 inh 6.5%.
O=S(=O)(NCc1csc(-c2cccs2)n1)c1cccs1 was read as Pf growth 96h 48.3%, Cycloheximide cs 17.5*, HCV inhibitor -5.6%, Pf growth 48h 21.8%, Shiga inhibitor 53.0* and AMA1-RON2 inh -4.0%.
Cc1cn([C@H]2C[C@H](O)[C@@H](CCC(=O)NCCc3ccc4ccccc4c3)O2)c(=O)[nH]c1=O was read as AMA1-RON2 inh -0.7%.
Screening CN(c1ccc(C(=O)NCc2cccnc2)cc1)S(=O)(=O)c1ccc(Cl)cc1 returned Pf growth 96h 3.1%, Cycloheximide cs -1.8, HCV inhibitor 4.0%, Pf growth 48h -5.7%, Shiga inhibitor -31.7 and AMA1-RON2 inh 7.9%.
COCCNC(=O)c1cc2c(c(-c3cccc(C#Cc4ccc(OC)c(OC)c4)c3)n1)[C@@H](CCO)N(S(=O)C(C)(C)C)C2 (some centres undefined) was read as AMA1-RON2 inh -6.1%.
Screening O=C(CSc1ncn[nH]1)Nc1ccccc1C(=O)O returned Pf growth 96h 2.94µM*, Cycloheximide cs -3.2, HCV inhibitor 13.0%, Pf growth 48h 9.5%, Shiga inhibitor -13.7 and AMA1-RON2 inh 1.8%.
N#CC(C(=O)Nc1ccccc1)=C1Nc2ccccc2N1 was read as Cycloheximide cs 30.4, HCV inhibitor inconclusive, Pf growth 48h 41.3%, Shiga inhibitor 74.6* and AMA1-RON2 inh 92.9%.
For O=C(NC1CCCC1)c1cc(-c2ccc(Cl)cc2)on1 the results were Pf growth 96h 141.9%, Cycloheximide cs 27.5*, HCV inhibitor -11.5%, Pf growth 48h 82.6%, Shiga inhibitor 59.3* and AMA1-RON2 inh -0.2%.
O=S(=O)(c1cnccc1N1CCN(CCO)CC1)N1CCCCC1 was read as Pf growth 96h 36.8%, Cycloheximide cs 0.4, HCV inhibitor 20.1%, Pf growth 48h 6.3%, Shiga inhibitor -7.4 and AMA1-RON2 inh 4.5%.
Screening COc1ccc(-n2nc(C(=O)NCC(=O)N3CCN(c4ccc(F)cc4)CC3)c3ccccc3c2=O)c(OC)c1 returned Pf growth 96h 29.9%, Cycloheximide cs 16.1*, HCV inhibitor inconclusive, Pf growth 48h inconclusive, Shiga inhibitor 28.8 and AMA1-RON2 inh -12.7%.
For COc1ccc(OC)c(CC(NC(C)=O)C(=O)NC2CCN(c3nc(OC)nc(OC)n3)CC2)c1 (centres undefined) the results were Pf growth 96h 14.4%, Cycloheximide cs 0.6, HCV inhibitor 2.7%, Pf growth 48h -17.0%, Shiga inhibitor -6.7 and AMA1-RON2 inh -3.4%.
Screening COCCn1ccc2c(OCC(=O)NCc3ccc(C)cc3)cccc2c1=O returned Pf growth 96h -17.1%, HCV inhibitor 6.3%, Pf growth 48h inconclusive and AMA1-RON2 inh 5.5%.
S=C(Nc1ccccc1)N1N=C(c2cccs2)CC1c1cccs1 (centres undefined) was read as Pf growth 96h 0.0%, Cycloheximide cs 7.0, HCV inhibitor -27.8%, Pf growth 48h inconclusive, Shiga inhibitor 19.9* and AMA1-RON2 inh 16.3%.
`O=C(Cc1ccccc1[N+](=O)[O-])c1ccc2c(c1)OCO2` gave HCV inhibitor 4.7% and AMA1-RON2 inh 0.0%.
`CCn1c(CNc2ccc(Cl)cc2)nnc1SCC#N` gave Pf growth 96h 2.94µM*, Cycloheximide cs -1.3, HCV inhibitor 0.6%, Pf growth 48h 9.1%, Shiga inhibitor -9.3 and AMA1-RON2 inh -5.7%.
For COC(=O)c1ccc(Oc2nc(Nc3ccc(C)c(C)c3)nc(N(C)C)n2)cc1 the results were Cycloheximide cs 12.6, HCV inhibitor 8.91µM*, Pf growth 48h inconclusive, Shiga inhibitor 13.4 and AMA1-RON2 inh -6.4%.
Screening COC(=O)N/N=C/c1cn(CCOc2ccc(OC)cc2)c2ccccc12 returned Pf growth 96h inconclusive, Cycloheximide cs 0.6, HCV inhibitor inconclusive, Pf growth 48h 7.0%[0.00184 µM], Shiga inhibitor 20.9 and AMA1-RON2 inh -17.3%.
For Cc1ccccc1COC(=O)CNC(=O)c1sc2ccccc2c1Cl the results were Pf growth 96h -0.2%, HCV inhibitor -28.0%, Pf growth 48h 26.4% and AMA1-RON2 inh 14.4%.
Screening Cc1cc(C)c(C(=O)CC(=O)c2ccccc2Cl)c(O)c1 returned Pf growth 96h inconclusive, Cycloheximide cs 22.1*, HCV inhibitor -8.6%, Pf growth 48h 24.3%[0.00184 µM], Shiga inhibitor 22.3 and AMA1-RON2 inh 48.8%.
Cn1c(=O)c2c(nc(CN3CCN(C(=O)c4ccco4)CC3)n2Cc2ccccc2F)n(C)c1=O was read as Pf growth 96h 1.47µM*, Cycloheximide cs -7.9, HCV inhibitor 9.0%, Shiga inhibitor -17.4 and AMA1-RON2 inh 8.5%.
`O=C1C(O)=CC(=C(c2ccccc2)c2ccccc2)c2ccccc21` gave HCV inhibitor inconclusive and AMA1-RON2 inh 10µM*.
COc1ccc(S(=O)(=O)NC(=O)C2(C)CCN2C(=O)Cc2cc(C)cc(C)c2)cc1OC (centres undefined) was read as AMA1-RON2 inh -1.2%.
For O=C1NC[C@@H](CCCCN2C[C@H](Cc3ccc(O)cc3)N(Cc3ccccc3)C(=O)C2=O)N(Cc2ccccc2)C1=O the results were AMA1-RON2 inh -0.2%.
CC(C)(C)NC(=O)C(CCc1ccccc1)n1c(=O)c(-c2cc3ccccc3[nH]2)nc2ccccc21 (centres undefined) was read as AMA1-RON2 inh 56.3%.
Screening C=CCOc1ccc(Br)cc1CNC(C)(C)CO returned Pf growth 96h 9.7%, Cycloheximide cs 4.1, HCV inhibitor 15.6%, Pf growth 48h -8.3%, Shiga inhibitor -11.3 and AMA1-RON2 inh -2.7%.
